# Source: PubChem BioAssay (NCATS)
# Where “and” joins values, the source holds several entries; their conditions need not be identical. Identical values can stand only once. Records with an inconclusive call do not appear. Entries that show only a call come without a potency. Calls of active or inactive are those of the source. Unless noted, calls follow the shape of the full dose curve.
# Tests used:
# [1] = molecular target: Bile acid receptor (Homo sapiens) (UniProt Q96RI1); experiment: qHTS assay for small molecule agonists of farnesoid X receptor signaling (AID 588527); settings: HEK293T FXR-UAS-bla, beta-lactamase ratio, 16 h; stronger effect = higher value
# Sequence of Bile acid receptor (Homo sapiens) (Q96RI1 whole entry, looked up): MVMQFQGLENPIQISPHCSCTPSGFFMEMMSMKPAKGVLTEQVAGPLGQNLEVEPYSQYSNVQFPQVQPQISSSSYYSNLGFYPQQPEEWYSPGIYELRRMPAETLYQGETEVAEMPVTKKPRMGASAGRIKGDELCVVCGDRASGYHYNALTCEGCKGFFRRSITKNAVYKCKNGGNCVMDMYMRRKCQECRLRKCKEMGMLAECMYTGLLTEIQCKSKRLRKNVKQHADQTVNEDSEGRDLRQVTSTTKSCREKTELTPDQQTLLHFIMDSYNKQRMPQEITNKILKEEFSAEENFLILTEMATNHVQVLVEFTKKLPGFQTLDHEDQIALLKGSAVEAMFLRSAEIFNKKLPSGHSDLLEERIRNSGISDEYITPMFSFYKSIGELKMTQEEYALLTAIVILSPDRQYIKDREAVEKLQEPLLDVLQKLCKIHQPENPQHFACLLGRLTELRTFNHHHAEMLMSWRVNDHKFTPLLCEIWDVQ
# Procedure, shortened: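 Read-out: beta-lactamase reporter fluorescence with CCF4 substrate in GeneBLAzer FXR-UAS-bla HEK293T cells, after 16 h compound exposure at 37 C. Response scaled between DMSO basal (0%) and chenodeoxycholic acid at 100 uM (100%).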
# [2] = MultiTox-Fluor Cytotoxicity Assay - LYMP1-001 - Live Cells (AID 947; active = well fitted curve in the direction sought with a large enough effect; an effect the other way counts as inactive or inconclusive); settings: LYMP1-001 lymphoblastoid cells, live-cell protease fluorescence viability; series mostly up to 92.2 µM
# [3] = MultiTox-Fluor Cytotoxicity Assay - LYMP1-002 - Dead Cells (AID 960; active = well fitted curve in the direction sought with a large enough effect; an effect the other way counts as inactive or inconclusive; also: nearly all actives have a fitted effect of over 60% in size); settings: LYMP1-002 lymphoblastoid cells, dead-cell protease fluorescence; series mostly up to 46.1 µM
# Procedure, shortened: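 Human lymphoblastoid LYMP1-002 cells, 2500/well, treated 16 h at 37 C; dead-cell protease cleavage of bis-AAF-R110 read by fluorescence (485/520); normalized to DMSO and 15 uM tetraoctylammonium bromide; AC50 from Hill fit.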
# [4] = Cell Viability - LYMP2-004 (AID 966; active = well fitted curve in the direction sought with a large enough effect; an effect the other way counts as inactive or inconclusive; also: nearly all actives have a fitted effect of over 65% in size); settings: LYMP2-004 lymphoblastoid cell viability, qHTS; series mostly up to 92.2 µM
# Procedure, shortened: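 Lymphoblastoid LYMP2-004 cells, 2500 per well, were preincubated for 5 hr and then treated with compound for 24 h at 37 C in complete medium. Viability was read as cellular ATP by CellTiter-Glo luminescence, and AC50 values were taken from Hill fits to concentration-response data.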
# [5] = Cell Viability - LYMP2-009 (AID 968; active = well fitted curve in the direction sought with a large enough effect; an effect the other way counts as inactive or inconclusive; also: nearly all actives have a fitted effect of over 55% in size); settings: LYMP2-009 lymphoblastoid cell viability; series mostly up to 92.2 µM
# [6] = molecular target: Glucocorticoid receptor (Homo sapiens) (UniProt P04150); experiment: qHTS assay for small molecule agonists of glucocorticoid receptor signaling (AID 588532; active = well fitted curve in the direction sought with a large enough effect in the signal ratio, with a control signal flat; the % refers to the signal ratio); settings: HeLa MMTV-bla, beta-lactamase ratio, agonist, 18 h; stronger effect = higher value; percent of dexamethasone control, DMSO zero
# Sequence of Glucocorticoid receptor (Homo sapiens) (P04150 whole entry, looked up): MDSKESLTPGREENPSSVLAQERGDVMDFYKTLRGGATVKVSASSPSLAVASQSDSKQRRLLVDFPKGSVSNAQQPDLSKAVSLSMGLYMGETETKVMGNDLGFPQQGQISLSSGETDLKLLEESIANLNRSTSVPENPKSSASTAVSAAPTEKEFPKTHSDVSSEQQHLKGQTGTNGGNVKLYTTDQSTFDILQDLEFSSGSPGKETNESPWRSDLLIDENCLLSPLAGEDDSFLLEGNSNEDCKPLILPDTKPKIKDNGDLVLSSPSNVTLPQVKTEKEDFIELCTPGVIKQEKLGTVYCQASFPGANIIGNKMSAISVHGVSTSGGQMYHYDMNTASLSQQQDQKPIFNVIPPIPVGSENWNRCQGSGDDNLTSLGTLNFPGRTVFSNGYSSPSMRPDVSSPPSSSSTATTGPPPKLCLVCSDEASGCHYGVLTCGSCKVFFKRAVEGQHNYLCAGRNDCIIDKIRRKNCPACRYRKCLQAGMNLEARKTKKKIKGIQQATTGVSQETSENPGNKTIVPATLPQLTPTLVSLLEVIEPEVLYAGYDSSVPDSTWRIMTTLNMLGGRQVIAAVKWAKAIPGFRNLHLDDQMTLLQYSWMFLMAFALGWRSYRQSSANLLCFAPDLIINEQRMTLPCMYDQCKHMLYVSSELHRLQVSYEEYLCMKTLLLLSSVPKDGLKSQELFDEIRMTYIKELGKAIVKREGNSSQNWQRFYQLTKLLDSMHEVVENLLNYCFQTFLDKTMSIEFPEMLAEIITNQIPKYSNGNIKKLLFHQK
# Procedure, shortened: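 Using MMTV-bla HeLa cells in medium with 1% stripped FBS and 25 mM HEPES, compounds were titrated and incubated overnight-length (18 h). Beta-lactamase cleavage of CCF4 was quantified by dual-emission fluorescence.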
# [7] = molecular target: Glucocorticoid receptor (Homo sapiens) (UniProt P04150); experiment: qHTS assay for small molecule antagonists of glucocorticoid receptor signaling (AID 588533; active = well fitted inhibition curve with a large enough effect in the signal ratio, with a control signal flat, not every such curve was filed as active; the % refers to the signal ratio;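 also: cells stimulated with 2 nM dexamethasone as agonist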); settings: HeLa MMTV-bla, GRE beta-lactamase ratio, antagonist mode, 18 h; series mostly up to 76.8 µM
# Procedure, shortened: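 Antagonist-mode qHTS: compound titrations added to GRE-bla HeLa cells, then dexamethasone 2 nM final; 18 h, 37 C. CCF4 FRET fluorescence normalized to dexamethasone and DMSO; IC50 from Hill fit.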
# [8] = qHTS assay for small molecule antagonists of peroxisome proliferator-activated receptor delta signaling (AID 588535; active = well fitted inhibition curve with a large enough effect in the signal ratio, with a control signal flat, not every such curve was filed as active; the % refers to the signal ratio;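 as to max response: cells co-treated with a PPAR-delta agonist as stimulator during compound exposure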); settings: HEK293T PPARd-UAS-bla, beta-lactamase FRET ratio, 18 h; 460 nm channel
# Procedure, shortened: (§1)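 HEK293T PPAR-delta-UAS-bla cells, 4000/well, 2% charcoal/dextran FBS; 5 h 37 C; cpd titration; 18 h 37 C; CCF4 2 h RT; FI 460/530 nm; Hill fit → IC50, efficacy.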
# [9] = molecular target: Peroxisome proliferator-activated receptor delta (Homo sapiens) (UniProt Q03181); experiment: as above; settings: HEK293T PPARd-UAS-bla, beta-lactamase FRET ratio, 18 h; series mostly up to 76.7 µM
# Sequence of Peroxisome proliferator-activated receptor delta (Homo sapiens) (Q03181 whole entry, looked up): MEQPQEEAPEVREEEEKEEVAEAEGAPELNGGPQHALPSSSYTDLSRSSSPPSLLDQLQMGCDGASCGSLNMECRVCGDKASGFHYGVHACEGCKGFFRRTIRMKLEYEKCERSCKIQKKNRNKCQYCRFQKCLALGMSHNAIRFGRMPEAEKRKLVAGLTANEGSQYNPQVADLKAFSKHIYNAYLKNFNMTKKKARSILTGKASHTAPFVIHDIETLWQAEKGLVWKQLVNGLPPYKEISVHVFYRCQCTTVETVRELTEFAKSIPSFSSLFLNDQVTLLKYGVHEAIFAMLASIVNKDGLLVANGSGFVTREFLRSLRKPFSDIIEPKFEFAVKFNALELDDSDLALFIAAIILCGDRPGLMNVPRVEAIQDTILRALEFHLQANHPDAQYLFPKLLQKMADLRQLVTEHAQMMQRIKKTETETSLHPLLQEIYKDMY
# Procedure, shortened: as §1
# [10] = molecular target: Peroxisome proliferator-activated receptor gamma (Homo sapiens) (UniProt P37231); experiment: qHTS assay for small molecule agonists of peroxisome proliferator-activated receptor gamma signaling (AID 588536; active = well fitted curve in the direction sought with a large enough effect in the signal ratio, with a control signal flat, not every such curve was filed as active; the % refers to the signal ratio); settings: HEK293 PPARg-UAS-bla, beta-lactamase ratio, 16 h, percent of rosiglitazone response, DMSO as zero; series mostly up to 76.7 µM
# Sequence of Peroxisome proliferator-activated receptor gamma (Homo sapiens) (P37231 whole entry, looked up): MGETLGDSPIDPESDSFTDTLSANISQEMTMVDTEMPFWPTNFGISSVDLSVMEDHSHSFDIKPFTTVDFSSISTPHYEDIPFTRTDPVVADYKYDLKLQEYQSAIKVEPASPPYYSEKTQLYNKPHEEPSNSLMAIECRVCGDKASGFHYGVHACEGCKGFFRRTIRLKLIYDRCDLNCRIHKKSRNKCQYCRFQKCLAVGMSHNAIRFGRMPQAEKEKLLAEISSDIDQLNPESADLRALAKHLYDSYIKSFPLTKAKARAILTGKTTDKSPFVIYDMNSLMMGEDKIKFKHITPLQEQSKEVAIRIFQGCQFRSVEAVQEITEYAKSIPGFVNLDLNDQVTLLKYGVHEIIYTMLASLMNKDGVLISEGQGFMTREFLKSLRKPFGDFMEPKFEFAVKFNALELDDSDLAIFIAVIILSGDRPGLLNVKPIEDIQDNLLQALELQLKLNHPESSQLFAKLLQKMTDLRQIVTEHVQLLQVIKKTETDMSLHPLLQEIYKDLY
# Procedure, shortened: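 Test agents, titrated, stimulated HEK293 UAS-bla cells overnight (16 h, 37 C). Substrate CCF4 was then added for two hours at room temperature before fluorescence reading.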
# [11] = molecular target: Vitamin D3 receptor (Homo sapiens) (UniProt P11473); experiment: qHTS assay for small molecule antagonists of vitamin D receptor signaling (AID 588541); settings: HEK293T VDR-UAS-bla, beta-lactamase ratio, antagonist mode; series mostly up to 76.7 µM;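 also: receptor activated by calcitriol during compound treatment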
# Sequence of Vitamin D3 receptor (Homo sapiens) (P11473 whole entry, looked up): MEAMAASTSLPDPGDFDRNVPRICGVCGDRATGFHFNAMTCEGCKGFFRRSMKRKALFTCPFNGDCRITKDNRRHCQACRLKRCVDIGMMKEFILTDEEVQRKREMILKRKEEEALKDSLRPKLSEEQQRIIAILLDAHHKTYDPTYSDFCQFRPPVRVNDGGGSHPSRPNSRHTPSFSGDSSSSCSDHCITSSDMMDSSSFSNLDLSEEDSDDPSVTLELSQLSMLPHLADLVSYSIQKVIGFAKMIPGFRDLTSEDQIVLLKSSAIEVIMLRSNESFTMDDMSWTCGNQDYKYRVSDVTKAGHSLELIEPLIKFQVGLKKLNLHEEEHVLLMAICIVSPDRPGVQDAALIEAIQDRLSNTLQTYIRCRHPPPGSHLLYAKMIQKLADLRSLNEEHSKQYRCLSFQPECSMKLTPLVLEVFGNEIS
# Procedure, shortened: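 Antagonist-mode beta-lactamase reporter assay: HEK293T VDR-UAS-bla cells were exposed to titrated compound alongside 1-alpha,25-dihydroxyvitamin D3 at 3 nM final for 16 h. Values were normalized to the 50 nM agonist control and DMSO basal, with IC50 and efficacy from Hill equation fits.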
# [12] = molecular target: Vitamin D3 receptor (Homo sapiens) (UniProt P11473); experiment: qHTS assay for small molecule agonists of vitamin D receptor signaling (AID 588543); settings: HEK293T VDR-UAS-bla, beta-lactamase ratio, 16 h; series mostly up to 76.8 µM
# Procedure, shortened: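 β-lactamase reporter, VDR-UAS-bla HEK293T, agonist mode. Cells plated 5 h at 37 °C, compound titration 16 h at 37 °C, CCF4 dye 2 h RT, ratio 460/530 nm. Hill fit → EC50, efficacy vs 50 nM 1α,25-(OH)2D3.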
# [13] = qHTS assay for small molecule activators of the p53 signaling pathway (AID 651743; active = well fitted activation curve with a large enough effect in the signal ratio, not every such curve was filed as active; the % refers to the signal ratio); settings: HCT-116 p53RE-bla, beta-lactamase FRET ratio, 16 h; activation: stronger effect = higher value
# Procedure, shortened: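 Read-out is fluorescence intensity from the LiveBLAzer B/G FRET substrate, added for 2 hours at room temperature after HCT-116 p53RE-bla cells had been incubated with compounds for 16 hours at 37 C.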
# [14] = qHTS assay for small molecule disruptors of the mitochondrial membrane potential - 1 hr assay (AID 651754); settings: series mostly up to 92.2 µM; also: nearly all actives have a fitted effect of over 35% in size
# Procedure, shortened: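 HepG2 cells, attached overnight, were exposed to compound for 1 hr at 37C, then stained 30 min with a potentiometric dye. Ratio of red aggregate (590nm) to green monomer (535nm) fluorescence reports membrane potential; collapse shifts signal toward green.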
# [15] = molecular target: Nuclear receptor ROR-gamma (Homo sapiens) (UniProt P51449); experiment: qHTS assay for small molecule antagonists of the retinoid-related orphan receptor gamma (ROR-gamma) signaling pathway (AID 651802; active = well fitted curve in the direction sought with a large enough effect; an effect the other way counts as inactive or inconclusive;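 also: luciferase reporter luminescence driven by ROR response element; nearly all actives have a fitted effect of over 60% in size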); settings: ROR-gamma antagonist cell reporter assay; series mostly up to 92.2 µM
# Sequence of Nuclear receptor ROR-gamma (Homo sapiens) (P51449 whole entry, looked up): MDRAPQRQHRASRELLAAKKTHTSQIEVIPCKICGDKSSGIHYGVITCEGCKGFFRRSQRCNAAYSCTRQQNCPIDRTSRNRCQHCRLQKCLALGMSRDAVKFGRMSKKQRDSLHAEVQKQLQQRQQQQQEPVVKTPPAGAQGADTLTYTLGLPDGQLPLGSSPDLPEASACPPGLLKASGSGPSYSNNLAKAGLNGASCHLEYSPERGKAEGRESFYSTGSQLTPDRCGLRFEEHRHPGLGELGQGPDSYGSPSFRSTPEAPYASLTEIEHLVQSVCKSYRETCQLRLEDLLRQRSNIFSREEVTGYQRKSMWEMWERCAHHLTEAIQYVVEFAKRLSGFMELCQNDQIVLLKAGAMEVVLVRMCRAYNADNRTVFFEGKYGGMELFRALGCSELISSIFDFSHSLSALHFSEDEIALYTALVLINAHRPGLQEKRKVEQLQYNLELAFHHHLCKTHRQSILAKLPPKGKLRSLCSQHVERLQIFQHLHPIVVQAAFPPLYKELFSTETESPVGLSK
# Procedure, shortened: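 CHO cells with TET-inducible ROR-gamma and RORE-luciferase reporter, dosed then doxycycline-induced. After 16 h at 37C, One-Glo luminescence read; decreased signal indicates antagonism.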
# [16] = qHTS assay for small molecule antagonists of the retinoid-related orphan receptor gamma (ROR-gamma) signaling pathway - cell viability counter screen (AID 720652; active = well fitted curve in the direction sought with a large enough effect in the repeat runs; an effect the other way counts as inactive or inconclusive;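 also: compound exposure lasted 16 hr before ATP read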); settings: RORgamma reporter cell line viability counter screen; series mostly up to 92.2 µM
# Procedure, shortened: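 CHO cells carrying TET-inducible ROR and RORE-luciferase reporter, plated 5 hr, then dosed with compound plus doxycycline. After 16 hr at 37 C, viability read as intracellular ATP by CellTiter-Glo luminescence.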
# [17] = molecular target: Estrogen receptor (Homo sapiens) (UniProt P03372); experiment: qHTS assay for small molecule antagonists of estrogen receptor alpha signaling (AID 588513; active = well fitted curve in the direction sought with a large enough effect in the signal ratio, with a control signal flat, not every such curve was filed as active; the % refers to the signal ratio); settings: ER-alpha-UAS-bla HEK293, beta-lactamase ratio, antagonist mode; series mostly up to 76.9 µM
# Sequence of Estrogen receptor (Homo sapiens) (P03372 whole entry, looked up): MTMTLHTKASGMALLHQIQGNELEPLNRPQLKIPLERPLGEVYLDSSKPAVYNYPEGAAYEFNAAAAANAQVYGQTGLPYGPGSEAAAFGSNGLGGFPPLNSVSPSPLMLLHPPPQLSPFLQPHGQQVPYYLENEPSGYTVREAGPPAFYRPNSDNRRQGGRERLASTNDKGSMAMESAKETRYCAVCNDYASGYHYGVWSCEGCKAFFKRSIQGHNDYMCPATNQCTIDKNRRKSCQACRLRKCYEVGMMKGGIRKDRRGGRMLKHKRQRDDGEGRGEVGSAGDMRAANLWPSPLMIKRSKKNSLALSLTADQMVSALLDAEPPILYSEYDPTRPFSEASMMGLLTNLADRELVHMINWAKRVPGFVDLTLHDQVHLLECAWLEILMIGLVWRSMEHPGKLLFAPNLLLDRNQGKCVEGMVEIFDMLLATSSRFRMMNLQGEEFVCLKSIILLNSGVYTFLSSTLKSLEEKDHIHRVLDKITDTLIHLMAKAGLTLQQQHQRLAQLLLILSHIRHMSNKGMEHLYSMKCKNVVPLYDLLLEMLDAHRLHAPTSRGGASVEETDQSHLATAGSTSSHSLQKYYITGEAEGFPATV
# Procedure, shortened: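 Beta-lactamase reporter, antagonist mode, HEK 293 GripTite cells; 0.5nM E2 stimulus, 18 h, 37 C; CCF4 dye 2 h RT; fluorescence. IC50 and efficacy from Hill fits, normalized to E2 and DMSO.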
# [18] = molecular target: Estrogen receptor (Homo sapiens) (UniProt P03372); experiment: qHTS assay for small molecule agonists of estrogen receptor alpha signaling (AID 588514); settings: ER-alpha-UAS-bla HEK293, beta-lactamase ratio, 18 h; series mostly up to 76.8 µM; also: nearly all actives have a fitted effect of over 70% in size
# Procedure, shortened: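 ER-alpha-UAS-bla GripTite HEK293 cells, 5000/well in 2% charcoal/dextran-stripped FBS medium, treated with compound titrations 18 h at 37 C. CCF4 beta-lactamase read by fluorescence after 2 h RT; normalised to 20 nM 17-beta-estradiol (100%) and DMSO (0%), Hill fit for EC50 and efficacy.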
# [19] = qHTS assay for small molecule activators of the human pregnane X receptor (PXR) signaling pathway (AID 720659; call rule not given here); settings: DPX-2 HepG2 CYP3A4-luciferase, 24 h; series mostly up to 92.3 µM
# [20] = molecular target: Nuclear receptor subfamily 1 group I member 2 (Rattus norvegicus) (UniProt Q9R1A7); experiment: qHTS assay for small molecule activators of the rat pregnane X receptor (rPXR) signaling pathway (AID 651751; call rule not given here); settings: rPXR reporter cells, luciferase (One-Glo), 24 h
# Sequence of Nuclear receptor subfamily 1 group I member 2 (Rattus norvegicus) (Q9R1A7 whole entry, looked up): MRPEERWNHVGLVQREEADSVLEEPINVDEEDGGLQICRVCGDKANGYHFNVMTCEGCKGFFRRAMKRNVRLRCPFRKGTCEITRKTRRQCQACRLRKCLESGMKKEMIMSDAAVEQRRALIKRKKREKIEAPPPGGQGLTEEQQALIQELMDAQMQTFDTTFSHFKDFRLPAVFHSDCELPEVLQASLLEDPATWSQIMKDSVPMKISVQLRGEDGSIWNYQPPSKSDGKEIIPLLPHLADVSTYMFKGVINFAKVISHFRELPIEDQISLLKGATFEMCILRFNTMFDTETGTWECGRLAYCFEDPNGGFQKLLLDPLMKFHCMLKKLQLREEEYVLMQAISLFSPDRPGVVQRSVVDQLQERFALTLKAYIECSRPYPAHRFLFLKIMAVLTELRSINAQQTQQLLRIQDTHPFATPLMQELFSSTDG
Structure (SMILES),activation [1],Potency [2],Potency [3],Potency [4],Potency [5],activation [6],Potency [7],max response [8],Potency [9],outcome [10],outcome [11],outcome [12],activation [13],Potency [14],Potency [15],Potency [16],Potency [17],Potency [18],outcome [19],max response [20]
CC1=C2[C@H](/C=C(\C)C(=O)O)CC[C@@H](C)[C@H]2CC1,-3.32% (inactive),,,,,,,,,,,,,,,,,,,
COC1=CC(=O)O[C@@H](/C=C/c2ccc3c(c2)OCO3)C1,,inactive,inactive,inactive,inactive,-3.44% (inactive),inactive,27.2%,inactive,inactive,inactive,inactive,-5.07% (inactive),inactive,inactive,inactive,,,,
O=C=NC1CCCCC1,-4.4% (inactive) and -2.88% (inactive),inactive,inactive,inactive,inactive,10.3% (inactive),inactive,,,inactive,inactive,inactive,-1.8% (inactive) and -1.61% (inactive),inactive,inactive,inactive,inactive,inactive,inactive,
CCCCCCCCCCCCCC(=O)O,0.574% (inactive),,,,,,,,,,,,,,,,,,,
Nc1c(Cl)c(Cl)nc(C(=O)O)c1Cl,,inactive,inactive,inactive,inactive,-2.38% (inactive) and -16.4% (inactive) and -2.51% (inactive),inactive,,,inactive,,,-3.11% (inactive) and -9.55% (inactive) and -6.83% (inactive),inactive,inactive,inactive,inactive,,inactive,-1% (inactive) and -3.34% (inactive) and -1.89% (inactive)
C=CC(C)(CCC=C(C)C)OC(C)=O (stereo not drawn),-2.23% (inactive),,,,,,,,,,,,,,,,,,,
Brc1ccccc1,,,inactive,inactive,inactive,-10.5% (inactive) and -5.75% (inactive),inactive,10.8%,inactive,inactive,inactive,inactive,-1.82% (inactive) and -1.95% (inactive),inactive,inactive,inactive,inactive,inactive,inactive,0.981% (inactive) and 1.34% (inactive)
C=CCc1ccc(OC)c(OC)c1,0.141% (inactive),,,,,,,,,,,,,,,,,,,
C[N+](C)(C)Cc1ccccc1,-0.315% (inactive) and 0.14% (inactive),inactive,,,inactive,-1.14% (inactive),inactive,-16.9% and 15.9%,inactive,inactive,inactive,inactive,,inactive,inactive,inactive,inactive,inactive,inactive,-3.63% (inactive) and -0.669% (inactive)
C=CC(C)=O,-1.53% (inactive),inactive,inactive,inactive,inactive,-1.11% (inactive),inactive,6.99%,inactive,inactive,,,-2.21% (inactive),inactive,inactive,inactive,inactive,inactive,inactive,1.84% (inactive)
N#CCCCl,,inactive,inactive,inactive,inactive,-5% (inactive) and -0.386% (inactive),inactive,,,,inactive,inactive,-0.742% (inactive) and -1.01% (inactive),inactive,inactive,inactive,,,inactive,-4.29% (inactive) and -2.84% (inactive)
ClCBr,-2.9% (inactive),inactive,inactive,inactive,,-4.32% (inactive),inactive,36.6%,inactive,inactive,inactive,inactive,,inactive,inactive,inactive,inactive,inactive,inactive,0.745% (inactive)
C=C(C)C(=O)OCC1CO1 (stereo not drawn),-3.45% (inactive),inactive,inactive,inactive,inactive,-3.77% (inactive),inactive,-13.4%,inactive,inactive,inactive,inactive,-0.637% (inactive),inactive,inactive,inactive,inactive,inactive,inactive,-2.46% (inactive)
Clc1nc(Cl)nc(Cl)n1,,inactive,inactive,inactive,inactive,2.08% (inactive) and -5.01% (inactive),inactive,-3.59% and 8.32%,inactive,inactive,inactive,inactive,-4.73% (inactive) and -1.27% (inactive),inactive,inactive,inactive,inactive,inactive,,-1.06% (inactive) and -1.98% (inactive)
